Compound activity deposited in PubChem BioAssay by several laboratories.
HIV RNase H inh-1: blocks HIV-1 RNase H cleavage of RNA/DNA duplex. P04585. RT-RNase H RNA/DNA duplex cleavage, fluorescence. inhibition, % at 10 µM. 1.9% of 65,000 active. AID 565; in the data active = inhibition above about 50%
RmlC RmlD mix: mixture blocks RmlC and RmlD coupled enzyme activity; AID 1532; 0.39% of 110,000 active; inhibition, % at 5.5 µM; RmlC/RmlD coupled enzyme inhibition, 384-well mixture HTS; in the data active = inhibition above about 30%, passing the limit was not always enough; inconclusive = no clear call, values can overlap the other calls
HIV RNase H inh-2: confirmation of HIV-1 reverse transcriptase RNase H inhibitors; Recombinant RT RNase H, fluorescent RNA/DNA duplex cleavage; 39% of 1,000 active; inhibition, % at 10 µM; shares compounds with HIV RNase H inh-1; in the data active = inhibition above about 48%; inconclusive = no clear call, values can overlap the other calls
Numbers without * were called inactive; u = inconclusive; x = no result given. Only a selection was taken, and hits are over-represented in it overall.

SMILES | HIV RNase H inh-1 | RmlC RmlD mix | HIV RNase H inh-2
Cc1cc2nc3n(c2cc1C)CC1CC(C(=O)NCc2cccc(C(F)(F)F)c2)N(C)C31 (stereo unspecified) | x | -2 | x
O=C(CSc1nnc(-c2ccc(F)cc2)o1)N1CCN(C(=O)c2ccco2)CC1 | 81* | -13 | 32
COc1ccc2c(c1)S/C(=C\C(=O)c1ccncc1)N2C | 67* | -9 | 19
Cc1ccccc1Nc1nnc(SCC(=O)NC(=O)NCc2ccco2)s1 | 67* | x | 20
O=C(CSc1nnc(-c2ccc(O)cc2)o1)Nc1ccc2c(c1)OCCO2 | x | -1 | x
CCCNC(=O)Cn1c(=O)oc2ccccc21 | x | 9 | x
CCOc1ccc(-n2c(=O)c3c4c(sc3n(CC(=O)NCc3ccco3)c2=O)CCC4)cc1 | 57* | -10 | 87*
COc1cc(NC(=O)c2cccs2)c(C(=O)OCC(=O)NC(C)c2ccccc2)cc1OC (stereo unspecified) | x | -6 | x
CCOc1ccc(S(=O)(=O)Nc2cc(Sc3ncn[nH]3)c3oc(=O)sc3c2)cc1 | 88* | -15 | 38*
O=C(COc1ccccc1)Nc1nc(-c2ccc(S(=O)(=O)N3CCOCC3)cc2)cs1 | 66* | -1 | 20
CC(=O)Oc1ccc2ccccc2c1C(NC(=O)Cc1ccccc1)c1ccc(Cl)cc1 (stereo unspecified) | x | -5 | x
C[C@@H]1NC(=O)c2cc([N+](=O)[O-])cc(I)c2NCCCC[C@@H](C(N)=O)NC(=O)[C@H](CCC(=O)O)NC1=O | x | -8 | x
Cc1ccc(-c2c3c([nH]c(=S)c2C#N)CCCC3)o1 | 87* | -2 | 32
COc1ccc(C2/C=C\CN(C(=O)c3ccc(C)cc3)[C@H](Cc3ccccc3)C(=O)N2Cc2ccc(F)cc2)cc1 (stereo partly specified) | x | 1 | x
COc1ccc(N2C(=O)C(Cl)=C(N3CCCC3)C2=O)cc1 | 52* | -8 | -4
Clc1ss/c(=N\c2ccccn2)c1Cl | 68* | -9 | 41
N#CC1=C2SCN(Cc3ccccc3)CN2C(=O)CC1c1ccc2c(c1)OCO2 (stereo unspecified) | -25 | 11 | x
COc1cccc2cc(C(=O)NCc3ccccn3)c(=O)oc12 | x | 7 | x
COCCOc1ccc(C(F)(F)F)cc1NC(=O)COC(=O)c1c(C)noc1C | -4 | -1 | x
CC(=O)C1=C(C)NC(SCC(=O)c2ccc(F)cc2)=C(C#N)C1c1ccco1 (stereo unspecified) | -7 | 7 | x
N#Cc1c(-c2cccs2)nc(SCC(=O)c2cccs2)[nH]c1=O | x | 2 | x
CSc1nnc(-c2ccco2)c(-c2ccco2)n1 | 77* | 8 | 43
Oc1ccc(Nc2nc(-c3ccc4ccccc4c3)cs2)cc1 | x | 95 | x
Nc1c(C(=O)Nc2ccccc2)sc2nc(-c3ccco3)ccc12 | 87* | 8 | 4
COc1ccccc1-c1noc(CCC(=O)Nc2cc(C(F)(F)F)ccc2Cl)n1 | 11 | 7 | x
SMILES | HIV RNase H inh-1 | RmlC RmlD mix | HIV RNase H inh-2
CCCCN(CC)C(=O)c1cc2cc3ccc(OC)cc3nc2o1 | x | -4 | x
Cc1ccc(-c2c(=O)n(OCc3ccccn3)c3ccccc3[n+]2[O-])cc1 | x | -84 | x
COc1ccccc1-c1nnc2n1N=C(c1ccc(O)c(O)c1)CS2 | 94* | -12 | 58*
C=CCn1c(N)c(C(=O)N2CCN(C)CC2)sc1=S | 29 | -10 | x
O=C(O)CCCCCCCCCCCc1ccccc1 | x | -15 | x
CCC1=C(OC(=O)N(CC)CC)N2C(=O)OC(=NCC3CC3)[C@]2(C)[C@H]2C1=CC[C@H]1C(=O)N(CC)C(=O)[C@H]12 | x | -9 | x
COC(=O)c1cc2c(=O)n3ccccc3nc2n(C(C)C)c1=N | -26 | x | x
CCOC(=O)C[C@H]1c2ccccc2S(=O)(=O)N1c1ccccc1 | x | 2 | x
COc1ccc(C2NC(=S)NC3=C2CCc2cc(OC)ccc23)cc1 (stereo unspecified) | x | -12 | x
N#Cc1ccc(OCc2nnc(SCC(=O)N3CCCc4ccccc43)n2-c2ccccc2)cc1 | 88* | 3 | 49
CCOc1ccc(-c2nc(C#N)c(NCC3CCCO3)o2)cc1 (stereo unspecified) | x | 5 | x
CCC(CC)c1nnc(NC(=O)c2c(C)nn(Cc3ccccc3Cl)c2C)s1 | x | 12 | x
O=C(O)c1ccccc1S(=O)(=O)Cc1ccccc1 | 71* | -12 | 15
COC(=O)c1ccc2c(c1)N(Cc1nc(-c3cccc(C)c3)oc1C)C(=O)C1CCCN21 (stereo unspecified) | 71* | 4 | 67*
CCOc1ccccc1N1CCN(S(=O)(=O)c2cccs2)CC1 | -9 | -6 | x
O=C1CCN(S(=O)(=O)c2ccccc2)CCN1CCOCc1cccc(F)c1 | x | 2 | x
COc1nc2ccc(C)cc2cc1-c1noc(-c2ccccc2)n1 | x | -23 | x
C[C@@H]1C=C(C(=O)N2CCOCC2)O[C@H](OCc2ccc(CO)cc2)C1 | x | 2 | x
COc1ccc(Br)cc1C1CC(=O)N2CN(C)CSC2=C1C#N (stereo unspecified) | 80* | 8 | 64*
CCOC(=O)c1cc(-c2nnc(-c3ccc(Cl)cc3)o2)c(C)nc1C | 10 | -6 | x
COc1cccc(NC(=O)CSc2nc3c(c(=O)n2C)SC(C)C3)c1 (stereo unspecified) | -33 | -7 | x
CCN1CCCC1CNC(=O)C(=O)Nc1ccccc1OC (stereo unspecified) | x | -15 | x
O=C(CSc1nc2c([nH]c3ccccc32)c(=O)n1-c1ccccc1)N1CCOCC1 | 4 | -10 | x
Cc1cc(C)c2cc(C#N)c(SCC(=O)NCc3ccco3)nc2c1 | 72* | x | 35
COc1cc(/C=N/NC(=O)C2c3ccccc3Oc3ccccc32)ccc1O | x | -9 | x
SMILES | HIV RNase H inh-1 | RmlC RmlD mix | HIV RNase H inh-2
Cc1ccc(-n2c(=O)[nH]c3c(C(N)=O)nc(-c4ccc(C)o4)nc32)cc1 | 55* | x | 37
Cc1ccc2c(=O)c(CN(C)C3CCN(C)CC3)c(C)[nH]c2c1C | -10 | x | x
Cn1c(-c2cc3ccc(OC(=O)C(C)(C)C)cc3oc2=O)nc2ccccc21 | x | -41 | x
c1ccc2c(c1)nnn2Cc1nnc2sc(-c3ccncc3)nn12 | 75* | 9 | 70*
Cc1cc(NC(=O)C2C3C(=O)N(CC4CCCO4)C(C(=O)NCc4ccccc4)C34C=CC2(C)O4)no1 (stereo unspecified) | x | -35 | x
C=CCn1c(-c2ccccc2)n[nH]c1=S | 7 | -13 | x
N#Cc1ccc(-c2cccnc2)nc1SCC(=O)Nc1sc2c(c1C#N)CCC2 | 90* | -5 | 42
CCCc1cc(NCCN2CCOCC2)n2c(nc3ccccc32)c1C#N | -5 | x | x
CCn1cc(/C=N/N=C2\CCC3C4CCc5cc(O)ccc5C4CC[C@]23C)c(C)n1 (stereo partly specified) | x | -6 | x
CCCCS/C(=C(/C#N)C(N)=O)c1cc2c([nH]1)CCCC2 | 81* | -10 | 0
CCOc1cc(C2c3c(oc4cc(C)c(Cl)cc4c3=O)C(=O)N2Cc2ccco2)ccc1O (stereo unspecified) | 61* | 6 | 58*
Cc1cccc(NC(=O)Cn2c(C)c(C#N)c3ccccc32)c1C | 72* | 9 | 63*
